Compound activity deposited in PubChem by National Center for Advancing Translational Sciences (NCATS).
Hits are enriched below; roughly 7.7% of the tested compounds scored in any of these assays.
Sm TGR block – S. mansoni TGR enzyme inhibition. Q962Y6. purified TGR, DTNB reduction, TNB absorbance 405 nm. Potency, µM (top dose mostly 114 µM), usual class: inhibitors. 3% of 360,000 active; further: nearly all actives have a fitted effect of over 60% in size
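Kinetic colorimetric format: TGR-catalysed, NADPH-driven DTNB reduction monitored via TNB absorbance. Enzyme dispensed at 20 nM; compound exposure 15 min at room temperature before reaction start.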
FMDV antiviral – foot and mouth disease virus antiviral activity; Potency, µM (series often up to 57.9 µM), usual class: inhibitors; 1.2% of 410,000 active; FMDV antiviral cell-based qHTS; calls by dose curve; tested in HEK293T cells; further: read-out not given here; nearly all actives have a fitted effect of over 45% in size
Giardia FBPA inh – blocks Giardia fructose-bisphosphate aldolase activity; A8B2U2; purified Giardia FBPA; Potency, µM (series often up to 59.6 µM), actives largely listed as inhibitors; 0.71% of 290,000 active; AID 2451; further: nearly all actives have a fitted effect of over 55% in size
Target sequence (A8B2U2 whole entry, looked up): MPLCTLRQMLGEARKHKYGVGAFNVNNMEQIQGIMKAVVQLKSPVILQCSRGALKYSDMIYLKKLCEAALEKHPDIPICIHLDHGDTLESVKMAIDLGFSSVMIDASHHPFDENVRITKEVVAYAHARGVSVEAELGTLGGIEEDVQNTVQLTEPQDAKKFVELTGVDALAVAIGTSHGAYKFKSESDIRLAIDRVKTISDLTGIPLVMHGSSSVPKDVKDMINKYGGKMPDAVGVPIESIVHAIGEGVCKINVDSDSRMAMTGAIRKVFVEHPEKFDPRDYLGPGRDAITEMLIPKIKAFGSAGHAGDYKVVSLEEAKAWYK
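40 nM FBPA preincubated 10 min at RT with compound (up to 57.5 uM final), then substrate plus GAPDH/TPI/NAD/arsenate coupling and diaphorase/resazurin added. Fluorescence read after 20 min at RT, 525/598 nm.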
RE007 growth inh – less growth of the S. pombe RE007 Vpr strain; 0.21% of 360,000 active; S. pombe RE007 Vpr strain, BacTiter-Glo ATP luminescence, 24 h; Potency, µM (highest dose often 92.2 µM), most hits filed as inhibitors; active means well fitted falling curve with a large enough effect; inconclusive means small, poorly fitted or top-dose-only effect; inactive means no such curve, though single readings can be large or run the other way; further: nearly all actives have a fitted effect of over 50% in size
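Fission yeast strain RE007, carrying one chromosomally integrated HIV-1 vpr copy, was seeded at OD 0.01 in PMG+AL medium with 23 nL pinned compound. After 24 h at 30 °C and 99% humidity, viability was read by BacTiter-Glo luminescence.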
TbPYK inhibitor – blocks Trypanosoma brucei pyruvate kinase; Potency, µM (highest dose often 76.8 µM), hits mostly inhibitors; 0.12% of 410,000 active; TbPYK enzyme, Kinase-Glo Plus ATP luminescence, 45 min; Q57TT1; further: nearly all actives have a fitted effect of over 50% in size
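Quantitative HTS: titrated library compounds versus trypanosomal pyruvate kinase in TEA buffer (pH 7.2) containing KCl, MgCl2, BSA and Tween-20. Reactions were initiated with ADP, 130 uM final. Kinase-Glo Plus luminescence was read after 45 min at RT.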
HCMV antiviral – human cytomegalovirus inhibition | HFF cells, HCMV-luciferase reporter, 72 h; hits give low values | activity change, negative = inhibition, % at 57.5 µM | 4.5% of 410,000 active | AID 1259415; in the data active means activity change below about -60%; inconclusive means no clear call, values can overlap the other calls; inactive means above about -39%
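Inhibition of viral replication was scored as loss of reporter luminescence in HFFs infected with HCMV-luciferase (MOI 1 PFU/cell) for 72 h; compounds tested at 2 doses, normalized to buffer and Salinomycin controls.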
A number is an active result; ! = not active in a repeat. Unless noted, the call rests on the fitted dose curve; in most records, active means well fitted curve in the direction sought with a large enough effect; inconclusive means small, poorly fitted or top-dose-only effect, or another doubt; inactive means no such curve, though single readings can be large; an effect the other way counts as inactive or inconclusive.

Results for CCOC(=O)c1ccc(N2C(=O)c3n[nH]c(C)c3C2c2ccc(CC)cc2)cc1 (configuration not stated) ?
Sm TGR block: inactive; FMDV antiviral: inconclusive; TbPYK inhibitor: inactive; HCMV antiviral: inactive

How did Cc1cc2ccccn2c1C(=O)c1cccc([N+](=O)[O-])c1 do in these assays?
Sm TGR block: inactive; FMDV antiviral: inconclusive; Giardia FBPA inh: inactive; RE007 growth inh: inactive; TbPYK inhibitor: inactive; HCMV antiviral: inconclusive

What do the screens show for `CC(=O)n1cc([C@@H]2C=C(C(=O)NCc3ccccc3)O[C@H](OCCCCO)C2)c2ccccc21`?
Sm TGR block: 50µM; FMDV antiviral: inactive; Giardia FBPA inh: inactive; RE007 growth inh: inactive; TbPYK inhibitor: inactive; HCMV antiviral: inactive

Results for S=c1[nH]nc(Cc2ccccc2)n1-c1cccc2ccccc12 ?
Sm TGR block: inactive; FMDV antiviral: inactive; Giardia FBPA inh: inactive; RE007 growth inh: inactive; TbPYK inhibitor: 3.5µM; HCMV antiviral: inactive

Results for Cc1ccc(NC(=O)C(=Cc2ccc(C(=O)O)cc2)C(=O)Nc2ccc(C)cc2C)c(C)c1 ?
Sm TGR block: inactive; FMDV antiviral: 11µM; Giardia FBPA inh: inactive; RE007 growth inh: inactive; TbPYK inhibitor: inactive

How did O=P(O)(O)OC[C@@H](O)CO do in these assays?
TbPYK inhibitor: inactive

Results for C=C(C(C)=O)C(O)c1ccc(Cl)cc1 (configuration not stated) ?
Giardia FBPA inh: inactive

Results for COC(=O)Cc1nnn2c1[C@H](C)[C@H](c1ccccc1Br)OC[C@H](C)C2 ?
HCMV antiviral: inactive

How did CCc1nc2ccccc2c(C(=O)OCC(=O)Nc2cccc(S(=O)(=O)N3CCOCC3)c2)c1C do in these assays?
Sm TGR block: inactive; FMDV antiviral: 20µM; Giardia FBPA inh: inactive; RE007 growth inh: inactive; TbPYK inhibitor: inactive; HCMV antiviral: inactive

What do the screens show for `COc1ccc(C(=O)NCc2ccc3c(c2)CCN3C(=O)c2ccncc2)cc1`?
Sm TGR block: inactive; FMDV antiviral: inactive; TbPYK inhibitor: inactive; HCMV antiviral: inactive

Results for COc1ccc(C(=O)c2sc(Nc3ccccc3)nc2N)cc1 ?
Sm TGR block: inactive; FMDV antiviral: inactive; Giardia FBPA inh: inactive; RE007 growth inh: inactive; TbPYK inhibitor: inactive; HCMV antiviral: -61!

What do the screens show for `O=C(CN1CCN(c2ccccc2F)CC1)NC(=O)NCc1ccco1`?
Sm TGR block: 28µM; FMDV antiviral: inactive; Giardia FBPA inh: inactive; RE007 growth inh: inactive; TbPYK inhibitor: inactive; HCMV antiviral: inactive

How did Cc1ccc(-n2ncc3c(SCc4ccccc4)ncnc32)cc1 do in these assays?
Sm TGR block: inactive; FMDV antiviral: inactive; Giardia FBPA inh: inactive; RE007 growth inh: inactive; TbPYK inhibitor: inactive; HCMV antiviral: -63

How did O=[N+]([O-])c1ccc(Sc2nnnn2-c2ccccc2)c(Cl)c1 do in these assays?
Sm TGR block: inconclusive; FMDV antiviral: inconclusive; Giardia FBPA inh: inactive; RE007 growth inh: inactive; TbPYK inhibitor: inactive; HCMV antiviral: -73.1

What do the screens show for `Cn1c(=O)c2sccc2n2c(CCC(=O)NCc3ccc(F)cc3)nnc12`?
Sm TGR block: inactive; FMDV antiviral: inactive; TbPYK inhibitor: inactive; HCMV antiviral: inactive

Results for Cc1nn(C)c(C)c1NS(=O)(=O)c1ccc(Cl)cc1 ?
Sm TGR block: inactive; FMDV antiviral: inactive; RE007 growth inh: inactive; TbPYK inhibitor: inactive; HCMV antiviral: inactive

What do the screens show for `C(=N\NC1=Nc2cccc3cccc1c23)/c1ccccn1`?
Sm TGR block: inactive; FMDV antiviral: inactive; Giardia FBPA inh: inconclusive; RE007 growth inh: inconclusive; TbPYK inhibitor: inactive; HCMV antiviral: -80

Results for CC(=O)N1CCN(Cc2nc3cc(NC(=O)c4ccccc4C)ccc3n2C)CC1 ?
Sm TGR block: inactive; FMDV antiviral: inactive; Giardia FBPA inh: inactive; RE007 growth inh: inactive; TbPYK inhibitor: inactive; HCMV antiviral: inactive
